Results filed as inconclusive are left out. Where a call stands in place of a potency, no number is given. Active and inactive are the calls of the source. Calls come from the whole dose curve; as a rule, active = well fitted cell-killing curve with a large enough effect in the repeat runs; inconclusive = weak or mixed curves, or effect the other way; inactive = flat fitted curve, though single readings scatter.
Test: qHTS RealTime-Glo MT Cell Viability Assay in HEK293 cells - 0 hour (AID 1224880); note: nearly all actives have a fitted effect of over 45% in size
Details: RealTime-Glo luminescence; series mostly up to 76.8 µM
Excerpt: U.S. Tox21 Program National Center for Advancing Translational Sciences [NCATS] NIH Chemical Genomics Center [NCGC] U.S. Environmental Protection Agency [EPA] National Institutes of Environmental Health Sciences [NIEHS] National Toxicology Program [NTP] U.S. Food and Drug Administration [FDA] Tox21 Assay Overview: Measure of cell viability is critical in the cell-base assay. Analysis of cell viability is necessary for the characterization of cell responses to cytotoxic drugs and environmental stress. A RealTime-Glo MT Cell Viability Assay to monitor cell viability in real time of continues cell culture during 40 hours of compound treatment was used to screen Tox21 10K library compounds in Hek293 cells. The RealTime-Glo MT Cell Viability Assay is a nonlytic, homogeneous, bioluminescent method to measure cell viability in real time using a simple, plate-based method. The assay involves adding NanoLuc luciferase and a cell-permeant prosubstrate to cells in culture. Viable cells reduce the proprietary prosubstrate to generate a substrate for NanoLuc luciferase. This substrate diffuses from cells into the surrounding culture medium, where it is rapidly used by the NanoLuc Enzyme to produce a luminescent signal. The signal correlates with the number of viable cells, making the assay well suited for cytotoxicity studies.
Tox21 Assay Protocol Summary: The mixture of Hek293 cell suspension and reagents were dispensed at 600cells/6 ul/well in 1536-well tissue culture treated black solid bottom plates using a Multidrop dispenser. After the assay plates were incubated at a 37 C/5% CO2 incubator for 5 hours, 23 nL of compounds dissolved in DMSO, positive and negative controls was transferred to the assay plate by a pintool work station. The plates were incubated at 37 C for 40 hours. The luminescence intensity were measured at 0h, 8h, 16h, 24h, 32h and 40h time points using ViewLux plate reader during compound treatment.
Potency is the fitted concentration of half-maximal effect.

Structure (SMILES)	Potency
Cc1cnc2c(C(=O)O)c(Cl)ccc2c1	inactive
CCN(CC)CCc1c[nH]c2ccccc12	inactive
Oc1cccc(Cl)c1Cl	inactive
C=CCBr	inactive
CC(C)C(Nc1ccc(C(F)(F)F)cc1Cl)C(=O)OC(C#N)c1cccc(Oc2ccccc2)c1 (stereo not given)	inactive
ClC1(Cl)C2(Cl)C3(Cl)C4(Cl)C(Cl)(Cl)C5(Cl)C3(Cl)C1(Cl)C5(Cl)C24Cl (stereo not given)	inactive
Oc1cc(Cl)c(Cl)c(Cl)c1Cl	inactive
BrCC(Br)(Br)Br	inactive
Fc1ccc(C(OCCN2CCN(CCCc3ccccc3)CC2)c2ccc(F)cc2)cc1	inactive
CCCCCON=O	inactive
C=CCOC(=O)c1ccccc1N	inactive
Nc1cc(Cl)ccc1Cl	inactive
CN=C=O	inactive
O.O.O.O=C([O-])[C@H]([O-])[C@@H]([O-])C(=O)[O-].O=C([O-])[C@H]([O-])[C@@H]([O-])C(=O)[O-].[K+].[K+].[Sb+3].[Sb+3]	inactive
O=C(CCCCl)c1ccc(F)cc1	inactive
O=[N+]([O-])c1ccc(Cl)c(Cl)c1Cl	inactive
[O-][Cl+3]([O-])([O-])O	inactive
CC1(C)[C@H](/C=C2\CCSC2=O)[C@@H]1C(=O)OCc1coc(Cc2ccccc2)c1	inactive
NC1CCC(CC2CCC(N)CC2)CC1 (stereo not given)	inactive
Oc1cc(Cl)cc(Cl)c1	inactive

Structure (SMILES)	Potency
O=S(=O)(O)F	inactive
CCOC(=O)CCN(SN(C)C(=O)Oc1cccc2c1OC(C)(C)C2)C(C)C	inactive
O=NN(CCO)CCO	inactive
N#CC(C#N)=NNc1cccc(Cl)c1	38.9 µM (active)
CC(C)=CCN1CC[C@@]2(C)c3cc(O)ccc3C[C@@H]1[C@@H]2C	inactive
CO/N=C(\C(=O)OC)c1ccccc1CO/N=C(\C)c1cccc(C(F)(F)F)c1	inactive
COP(=S)(NC(C)C)Oc1ccc(C)cc1[N+](=O)[O-] (stereo not given)	inactive
O=[N+]([O-])c1ccc(CCl)cc1	inactive
COC(=O)c1ccccc1S(=O)(=O)NC(=O)Nc1nc(C)nc(OC)n1	inactive
ClSC(Cl)(Cl)Cl	inactive
S=C=Nc1ccccc1	inactive
Cc1c([N+](=O)[O-])cc2c(c1[N+](=O)[O-])C(C)(C)CC2(C)C	inactive
[F][Sn]([c]1ccccc1)([c]1ccccc1)[c]1ccccc1	inactive
C=Cc1cccc(CCl)c1	inactive
CSSC	inactive
CC(=O)C(Cl)C(=O)N(C)C (stereo not given)	inactive
Nc1nc(N)c(N)c(N)n1	inactive
C[C@H]1[C@H](c2ccc(Cl)cc2)SC(=O)N1C(=O)NC1CCCCC1	inactive
COc1ccc2c3c1O[C@H]1[C@H](O)CC[C@H]4[C@@H](C2)N(C)CC[C@@]341	inactive
O=[N+]([O-])c1cccc2cccc([N+](=O)[O-])c12	inactive

Source: PubChem BioAssay (Tox21)
